# Potency and affinity values are given separately. The source made the active and inactive calls.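 The calls were made as follows: active = cell killing with a fitted half-effect concentration at or below twice the top valid dose; inconclusive = flat curve with 30 to 70 percent drop, or poor fit; inactive = the rest.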
# Assay: viability loss in HEK293T kidney cells – cell-based, ATP luminescence, cherry-pick, set 6, cytotoxicity control, dose response (AID 1053126)
# Settings: CellTiter-Glo ATP luminescence, 72 h; series mostly up to 26 µM
row,Structure (SMILES),outcome
1,O=C(NCc1nnnn1-c1ccc(Cl)cc1)C1CC(=O)N(c2ccc(F)cc2)C1 (stereo not drawn),inactive
2,CCN(CC)c1ccc2c(C)c(Cl)c(=O)oc2c1,inactive
3,Nn1c(SCC(=O)N2CCCC2)nnc1-c1cccs1,inactive
4,N#C/C(=C\c1ccco1)C(=O)Nc1cccc2ncccc12,inactive
5,COc1ccc(C2CC(c3ccccc3)=NN2c2ccc(C(N)=O)cc2)cc1 (stereo not drawn),inactive
6,O=C(Nc1ccc2c(c1)OCCO2)c1ccc(NC(=O)C2CCCO2)cc1 (stereo not drawn),inactive
7,CN(C)/C=C/C(=O)c1c(F)cccc1F,inactive
8,CCOc1ccc(S(=O)(=O)Nc2ccc(C(=O)N(CC)CC(=O)NCc3cccs3)cc2)cc1,inactive
9,O=C(C1=NN(c2ccccc2)C2C(=O)N(c3ccccc3)C(=O)C12)c1ccccc1 (stereo not drawn),inactive
10,NC(=O)c1c(NC(=O)Cc2ccccc2)sc2c1CCN(Cc1ccccc1)C2,inactive
11,Cc1cc(CNC(=O)c2ccc3c(c2)OCO3)c2ccccc2n1,inactive
12,Cn1cnc(S(=O)(=O)Nc2ccc(OC(F)(F)F)cc2)c1,inactive
13,CCOCCCNc1nc2nc3ccc(C)cn3c(=O)c2cc1C(=O)NCC1CCCO1 (stereo not drawn),inactive
14,COc1cc(C(=O)OCC(C)=O)cc(NC(=O)c2ccco2)c1OC,inactive
15,COc1cc(C2C3=C(CC(C)(C)CC3=O)N(C)C3=C2C(=O)CC(C)(C)C3)cc(Br)c1O,inactive
16,CCOc1ccccc1N=c1oc2cc(O)ccc2cc1C(=O)NCC1CCCO1 (stereo not drawn),inactive
17,CCOc1ccc(-n2c(SCC(=O)Nc3nccs3)nnc2-c2ccoc2C)cc1,inactive
18,N#C/C(=C\c1ccc(N2CCOCC2)o1)C(=O)NCCc1ccccc1,inactive
